Hit rate of the full screen: of about 5,500 compounds, about 2,000 (36%) were called active. Inconclusive results (about 18%) are left out. Cut-off read from the data, not from the text of the source: active = normalized growth mostly below about 0.91 (no sharp cut-off); inconclusive = no clear call, values can overlap the other calls; inactive = mostly above about 0.92. The list shows a part of the results.
Experiment: chemical genetic growth profiling, strain panel (AID 1159580);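 note: tested at 20 µM; growth read once vehicle control cultures reached saturation at 30 °C; 1 = growth at the plate median or of vehicle wells; lower values mean less growth of the strain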
Settings: S. cerevisiae deletion strains, growth OD
[1] = locus YAL040C, strain CLN3, hits give low values
[2] = locus YER002W, strain NOP16, hits give low values
[3] = locus YGR078C, strain PAC10, hits give low values
[4] = locus YNL175C, strain NOP13, hits give low values
[5] = locus YNL197C, strain WHI3, hits give low values
[6] = locus YNL224C, strain SQS1, hits give low values
[7] = locus YOR083W, strain WHI5 (second series), hits give low values
[8] = locus YPL241C, strain CIN2, hits give low values

Measured: normalized growth

CC(N)=O
inactive: [1] 0.973 | [2] 0.992 | [3] 1 | locus YGR229C, strain SMI1, hits give low values 1.01 | locus YJR075W, strain HOC1, hits give low values 0.991 | locus YNL128W, strain TEP1, hits give low values 0.997 | [4] 0.992 | [5] 1 | [6] 1.04 | [7] 1 | [8] 0.975

NC(=O)C(=O)O
inactive: locus YAL013W, strain DEP1, hits give low values 1.01 | [1] 1 | locus YCL061C, strain MRC1 (second series), hits give low values 1 | locus YDR150W, strain NUM1, hits give low values 1 | locus YDR363W, strain ESC2, hits give low values 1.02 | [2] 0.999 | [3] 0.994 | locus YMR307W, strain GAS1, hits give low values 1 | [4] 1.01 | [5] 1 | [6] 1.01 | [7] 1.02 | locus YPL055C, strain LGE1, hits give low values 1.01 | [8] 0.997

— PubChem BioAssay AID1159580 (chemical genetic matrix, 2015)
